HPGD block – qHTS Assay for Inhibitors of HPGD (15-Hydroxyprostaglandin Dehydrogenase); purified HPGD, NADH fluorescence kinetic, PGE2 substrate; Potency, µM, most hits filed as inhibitors; actives 4.3% (n = 150,000); AID 894, 2007; active = well fitted inhibition curve with a large enough effect, not every such curve was filed as active; inconclusive = small, poorly fitted or top-dose-only effect, or another doubt; inactive = no such curve, though single readings can be large or run the other way
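NADH formation kinetics: reaction with 30 uM PGE2 and 1 mM NAD+ (final), 20 nM enzyme, Tris-HCl pH 8 with Tween 20, after 15 min compound preincubation at room temperature. Fluorescence change, last versus first of five reads.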
HTT aggregate – qHTS Multiplex Assay to Identify Dual Action Probes in a Cell Model of Huntington: Aggregate Formation (GFP); PC12 HttQ103-GFP aggregates, Acumen cytometry, 40 h; Potency, µM (series often up to 46.1 µM), actives largely listed as inhibitors; actives 1.1% (n = 220,000); AID 1688, 2009; also: nearly all actives have a fitted effect of over 60% in size
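PC12 cells with ecdysone-inducible HTT exon1 Q103-GFP, induced by 100 nM tebufenozide, given compounds in a concentration series. GFP aggregates (1–25 um, 6 SD above background) counted in lysates by laser-scanning cytometry, 488 nm excitation.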
CBFb-RUNX1 inh – qHTS Assay for Compounds Blocking the Interaction Between CBF-beta and RUNX1 for the Treatment of Acute Myeloid Leukemia; Runt-related transcription factor 1 (Homo sapiens) + Core-binding factor subunit beta …; 230,000 tested, under 10 active; AlphaScreen CBFb-His/RUNX1-biotin binding, biochemical; Potency, µM (highest dose often 59.8 µM), most hits filed as inhibitors
Target sequence (Q01196 whole entry, looked up): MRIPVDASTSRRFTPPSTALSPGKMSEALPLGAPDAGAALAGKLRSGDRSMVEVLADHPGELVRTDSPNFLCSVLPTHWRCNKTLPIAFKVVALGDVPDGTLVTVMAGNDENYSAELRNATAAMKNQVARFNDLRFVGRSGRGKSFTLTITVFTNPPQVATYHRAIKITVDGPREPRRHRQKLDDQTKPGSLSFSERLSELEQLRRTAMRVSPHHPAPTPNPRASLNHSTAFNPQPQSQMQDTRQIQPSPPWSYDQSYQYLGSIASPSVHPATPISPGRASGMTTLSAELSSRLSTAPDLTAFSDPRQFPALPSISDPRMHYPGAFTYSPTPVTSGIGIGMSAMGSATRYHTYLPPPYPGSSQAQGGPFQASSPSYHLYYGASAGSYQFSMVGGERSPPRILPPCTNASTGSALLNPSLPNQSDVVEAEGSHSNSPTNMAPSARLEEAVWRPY
Target sequence (Q13951 whole entry, looked up): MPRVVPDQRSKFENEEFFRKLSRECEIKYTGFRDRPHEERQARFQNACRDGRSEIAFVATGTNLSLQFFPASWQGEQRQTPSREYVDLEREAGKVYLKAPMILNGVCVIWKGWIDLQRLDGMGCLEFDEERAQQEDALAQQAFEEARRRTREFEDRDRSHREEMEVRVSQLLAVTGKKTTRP
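CBFb-His/RUNX1-biotin, 30 nM each, preincubated 20 min RT; compound 15 min RT; Ni + streptavidin beads 50 ng each, 90 min RT; AlphaScreen read.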
PNC assembly inh – High Content Assay for Compounds that inhibit the Assembly of the Perinucleolar Compartment; activity change (PNC), negative = inhibition, % at 10 µM; PC3M PTB-GFP, PNC prevalence imaging, 16 h; hits give low values; actives 3.1% (n = 140,000);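 active = readout at or below -70, meaning at least 70% loss of cells showing the perinucleolar compartment, a nuclear body marking cancer cells; inconclusive = readout between -30 and a set limit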
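Compounds are pinned in duplicate onto adhered PC3M cells stably expressing GFP-tagged PTB and incubated 16 h at 37 C. Cells are then fixed, nuclei stained with Hoechst, and PNC-positive cells counted.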
ALDH1A1 inh – qHTS Assay for Inhibitors of Aldehyde Dehydrogenase 1 (ALDH1A1); Purified ALDH1A1, NADH fluorescence, propionaldehyde substrate; Potency, µM (doses to about 75.3 µM), actives largely listed as inhibitors; actives 7.3% (n = 220,000); active = well fitted inhibition curve with a large enough effect, not every such curve was filed as active; inconclusive = small, poorly fitted or top-dose-only effect, or another doubt; inactive = no such curve, though single readings can be large or run the other way
HTT cytoprotect – qHTS Multiplex Assay to Identify Dual Action Probes in a Cell Model of Huntington: Cytoprotection (ATP) | PC12 HTT-Q103 induced, cytoprotection, ATP luminescence, 40 h | AID 1471, 2008 | actives 0.14% (n = 230,000) | Potency, µM (series often up to 56.4 µM), most hits filed as activators; also: nearly all actives have a fitted effect of over 45% in size
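Quantitative HTS on tebufenozide-induced (100 nM) PC12 cells expressing HTTQ103 exon 1–GFP; compounds tested as a concentration series; survival measured via cellular ATP.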
Each line names hits and unclear results; the compound was inactive in the other large screens; ! = a repeat was not active. Hits are enriched below; roughly 11% of the tested compounds scored in any of these assays. Unless noted, calls follow the shape of the dose curve; as a rule, active = well fitted curve in the direction sought with a large enough effect; inconclusive = small, poorly fitted or top-dose-only effect, or another doubt; inactive = no such curve, though single readings can be large; an effect the other way counts as inactive or inconclusive.

CC(NC(=O)c1cc(F)c(F)cc1Cl)c1ccncc1 (stereo not drawn)	none (no result: HPGD block, PNC assembly inh)
Cn1c(=S)[nH]c2ccccc21	none
O=C(c1cc(N2C(=O)C3C4CCC(C4)C3C2=O)ccc1Cl)N1CCN(c2ccccc2F)CC1 (stereo not drawn)	PNC assembly inh -119
O=S(=O)(c1ccc(Br)s1)N1CCc2ccccc2C1	PNC assembly inh -119
O=[N+]([O-])c1ccccc1/C=N/n1c(C(F)(F)F)n[nH]c1=S	ALDH1A1 inh inconclusive (no result: HPGD block, PNC assembly inh, HTT cytoprotect)
Cc1c(C(=O)N2CCCCCC2)oc2ccccc12	HPGD block 16µM, HTT aggregate inconclusive
COCCNC(=O)c1ccc2c(c1)ncn2-c1ccc(F)c(F)c1	HPGD block 2.5µM
O=C1OCCC1Sc1nc2ccccc2c(=O)n1Cc1ccccc1 (stereo not drawn)	ALDH1A1 inh inconclusive (no result: HPGD block, PNC assembly inh)
CC1CCCCN1S(=O)(=O)c1ccc(N(C(=O)c2cnccn2)C(C(=O)NC2CCCCC2)c2cccs2)cc1 (stereo not drawn)	ALDH1A1 inh 8.9µM
NC(=O)C1CCN(C(=O)CCSc2ccc(Cl)cc2)CC1	none (no result: HPGD block, PNC assembly inh)
CO[C@@H]1COC(=O)C/C=C\[C@@H](C)[C@H](OC)COC(=O)C/C=C\[C@H]1C	none (no result: HPGD block, HTT aggregate, PNC assembly inh)
Nc1ccc(C(=O)OCC(=O)N2CCc3ccccc3C2)cc1[N+](=O)[O-]	HPGD block 13µM
C=CCn1c(=O)c2ccc(C(=O)NCc3ccccc3)cc2n(Cc2ccc(C)cc2)c1=O	none (no result: HTT cytoprotect)
COC(=O)N[C@@H](c1cccc(C)c1)[C@@H](C)[N+](=O)[O-]	none (no result: HTT aggregate, PNC assembly inh)
CCOc1ccc(NC(=O)CCC(=O)NNC(=O)Nc2ccc(Cl)cc2)cc1	none (no result: HPGD block, HTT aggregate, PNC assembly inh, HTT cytoprotect)
COc1ccc(CCN(C)CCCN2CCc3cc(OC)c(OC)cc3CC2=O)cc1OC	none (no result: PNC assembly inh)
CC1CCC2(CC1)NC(=O)N(CC(=O)N1CCc3ccccc3C1)C2=O (stereo not drawn)	none (no result: HPGD block, PNC assembly inh)
CC1CCN(c2c(NCc3ccc(C(=O)N(C)C4CCCCC4)cc3)c(=O)c2=O)CC1	none (no result: HPGD block, PNC assembly inh, ALDH1A1 inh)
O=C(Cn1cnc2c(nnn2Cc2ccccc2F)c1=O)NCC1CCCO1 (stereo not drawn)	HPGD block inconclusive, PNC assembly inh inconclusive
O=C(NCC(c1cccnc1)N1CCN(c2ccc(F)cc2)CC1)c1ccc(F)cc1 (stereo not drawn)	ALDH1A1 inh 31.6µM
CCN(c1ccc(OC)cc1)c1ncnc2nc[nH]c12	HTT aggregate 5.6µM
CC(=O)OC[C@@H]1O[C@@H](O/N=C2/C[C@@H](O)[C@@H](O)[C@@H]3[C@@H]4C(=O)N(c5cccc(Oc6ccccc6)c5)C(=O)[C@H]4CC[C@@H]23)[C@H](OC(C)=O)[C@H](OC(C)=O)[C@@H]1OC(C)=O	HTT cytoprotect inconclusive (no result: HPGD block, HTT aggregate, PNC assembly inh)
CC(NC(=O)COC(=O)/C(=C/c1cccs1)c1cccs1)c1ccccc1 (stereo not drawn)	none
Cc1c(C)n(CC(O)CN2CCOCC2)c2ccccc12 (stereo not drawn)	ALDH1A1 inh inconclusive
Cc1nnc(NC(=O)C2CCN(c3nnnn3-c3ccccc3)CC2)s1	ALDH1A1 inh 20µM
COCc1ccc([C@@H]2C[C@H]3CN(Cc4ccccc4C)C(=O)[C@]34CCCN24)o1	HTT aggregate 4.5µM, ALDH1A1 inh 20µM (no result: HPGD block, PNC assembly inh)
CC(C1CC2CCC1C2)n1c(-c2ccco2)n[nH]c1=S (stereo not drawn)	ALDH1A1 inh 14.1µM (no result: HPGD block, PNC assembly inh)
CC(Sc1ccccc1)C(=O)NN=C1CCN(C)CC1 (stereo not drawn)	ALDH1A1 inh inconclusive (no result: HPGD block, PNC assembly inh)
Cc1ccc(S(=O)(=O)N2CCCCC2)cc1NC(=O)COC(=O)Cc1cccc(C(F)(F)F)c1	PNC assembly inh inconclusive (no result: HTT cytoprotect)
NS(=O)(=O)c1cc([C@@]2(O)NC(=O)c3ccccc32)ccc1Cl	none (no result: PNC assembly inh)
N[C@@H](Cc1[nH]nc2ccccc12)C(=O)O	none (no result: HTT aggregate, CBFb-RUNX1 inh, PNC assembly inh)
C1CCCC1	none (no result: HTT aggregate, PNC assembly inh)
CSc1cc(C)c(OCC(=O)Nc2ccc(NC(C)=O)cc2)c(C)c1	ALDH1A1 inh inconclusive (no result: HPGD block, PNC assembly inh)
CCOC(=O)CSc1nnc(CNC(=O)c2ccc(OC)cc2)n1C1CCCCC1	none
CCNc1ncc2nc(-c3cc(F)cc(F)c3)c(=O)n(CCC#N)c2n1	ALDH1A1 inh inconclusive (no result: HPGD block, HTT aggregate, CBFb-RUNX1 inh, PNC assembly inh)
Cc1nc(CSc2nc3[nH]ncc3c(=O)n2-c2ccccc2)cs1	ALDH1A1 inh 13µM
CCOC(=O)N1CCN(C(=O)C2CCCN(Cc3nc(-c4ccc(Cl)cc4)oc3C)C2)CC1 (stereo not drawn)	HTT aggregate inconclusive, PNC assembly inh -100, ALDH1A1 inh inconclusive
COc1ccccc1/C=C1\SC(=O)N(CCC(=O)NNC(=O)c2ccccc2Cl)C1=O	PNC assembly inh -93, ALDH1A1 inh inconclusive
O=C(CC12CC3CC(CC(C3)C1)C2)NCc1ccncc1	PNC assembly inh -84
CN[C@@H]1[C@H](O[C@H]2[C@@H](O[C@@H]3[C@@H](O)[C@@H](O)[C@@H](N=C(N)N)[C@@H](O)[C@@H]3N=C(N)N)O[C@@H](C)[C@]2(O)CO)O[C@H](CO)[C@@H](O)[C@@H]1O	none (no result: HTT aggregate, PNC assembly inh)
CN(C)CCCN1c2ccccc2Sc2ccc(Cl)cc21	PNC assembly inh -110!, HTT cytoprotect inconclusive
O=C(NNC(=S)NC1CCCCC1)c1sc2ccccc2c1Cl	ALDH1A1 inh 22µM
Cc1cccc(/C=C/C(=O)c2cc(Br)ccc(=O)c2O)c1	CBFb-RUNX1 inh inconclusive, ALDH1A1 inh 20µM
Cc1cc(C)n(-c2cc(N3CCN(C(=O)c4cccc(Br)c4)CC3)ccc2[N+](=O)[O-])n1	ALDH1A1 inh 14.1µM
Cc1[nH]c2ccccc2c1C(=O)CN1CCN(C2CCCCC2)CC1	PNC assembly inh inconclusive, ALDH1A1 inh 13µM
COc1ccc(OC)c(S(=O)(=O)N2CCC(C(=O)N3CCc4ccccc4C3)CC2)c1	HPGD block 22µM, ALDH1A1 inh inconclusive
CSCCC(NC(=O)c1ccccc1)C(=O)OCC(=O)c1ccc[nH]1 (stereo not drawn)	none
CC(=O)c1ccc(NC(=O)CO/N=C(\C)c2cccs2)cc1	HTT aggregate inconclusive
